The list is not random: actives were taken first. Their share in the collection is about 1.2%.
USP1 inh: USP1/UAF1 (human) deubiquitinase inhibition. O94782. recombinant USP1/UAF1, Ub-Rhodamine cleavage fluorescence. Potency, µM (series often up to 57.1 µM), for inactives: at the highest dose activity change, negative = inhibition, actives largely listed as inhibitors. 390,000 compounds, 0.23% hits. AID 743255; also: % is scaled to controls: 0 for no effect and ±100 for the full control effect; nearly all actives have a fitted effect of over 60% in size
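In this screen, compounds sit with the deubiquitinase complex (1nM) for 15 min at room temperature before Ub-Rho is added at 150nM final. Fluorescence rise is then followed for 6 reads every 60 seconds.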
EPAC2 antagonist: antagonists of human EPAC2; Q8WZA2; EPAC2 GEF exchange of Rap1B-BODIPY-GDP, fluorescence; Potency, µM (titrated, usually from 114 µM), for the others: top-dose activity, negative = inhibition, most hits filed as inhibitors; 360,000 compounds, 0.18% hits; AID 720708; also: % is scaled to controls: 0 for no effect and ±100 for the full control effect; nearly all actives have a fitted effect of over 45% in size
EPAC2 agonist: activates human EPAC2 exchange factor. EPAC2 activation, biochemical qHTS; response scale: 100% = 6.5 mM cAMP response. AID 720711. Potency, µM (titrated, usually from 154 µM), without a hit: top-dose activation, actives largely listed as activators. Q8WZA2. 360,000 compounds, 0.079% hits; also: nearly all actives have a fitted effect of over 50% in size
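qHTS, titration series. 100 nM EPAC2 / 250 nM Rap1B-BODIPY-GDP / 50 uM GDP; RT; ex 480/em 540 nm, 5-min reads to 30 min. Norm. to 6.5 mM cAMP = activation.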
EPAC1 agonist: activates human EPAC1 exchange factor; O95398; EPAC1 agonist qHTS, biochemical assay; response scale: 100% = response to 6.5 mM cAMP; Potency, µM (doses to about 154 µM), for the others: top-dose activation, hits mostly activators; 360,000 compounds, 0.073% hits; AID 720707; also: nearly all actives have a fitted effect of over 60% in size
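Fluorescent GDP-exchange assay: 100 nM EPAC1 with 250 nM Rap1B preloaded with BODIPY-GDP and 50 uM GDP; compounds tested as concentration series, 5 min at room temperature, then read every 5 min for 30 min (ex 480/em 540 nm); normalized to 6.5 mM cAMP.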
EPAC1 antagonist: antagonists of human EPAC1; Potency, µM (titrated, usually from 115 µM), for inactives: at the highest dose activity change, negative = inhibition, most hits filed as inhibitors; EPAC1 GEF assay, Rap1b-BODIPY-GDP exchange fluorescence; 360,000 compounds, 0.14% hits; AID 720709;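 also: plate controls were vehicle for no effect and positive control for full effect; nearly all actives have a fitted effect of over 50% in size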
VDR inhibitor: blocks the human vitamin D receptor. VDR-SRC2-3 peptide fluorescence polarization, 2 h. Potency, µM, without a hit: max response, negative = inhibition, most hits filed as inhibitors. 400,000 compounds, 0.93% hits. P11473; also: % is scaled to controls: 0 for no effect and ±100 for the full control effect
Target sequence (P11473 whole entry, looked up): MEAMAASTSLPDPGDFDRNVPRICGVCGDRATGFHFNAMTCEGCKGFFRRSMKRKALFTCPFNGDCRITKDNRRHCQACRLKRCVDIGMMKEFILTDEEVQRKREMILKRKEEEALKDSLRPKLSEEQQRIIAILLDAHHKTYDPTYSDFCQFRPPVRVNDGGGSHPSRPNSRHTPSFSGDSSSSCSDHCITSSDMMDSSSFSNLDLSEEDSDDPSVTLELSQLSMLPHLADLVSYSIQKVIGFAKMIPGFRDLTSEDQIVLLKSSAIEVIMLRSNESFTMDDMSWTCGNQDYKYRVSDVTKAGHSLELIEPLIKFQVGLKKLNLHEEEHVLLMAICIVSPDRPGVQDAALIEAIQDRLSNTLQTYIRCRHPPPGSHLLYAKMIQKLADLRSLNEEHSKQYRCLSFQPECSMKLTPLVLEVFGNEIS
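Fluorescence polarization assay of small-molecule disruption of VDR binding to coregulator peptide SRC2-3. Compounds and controls pin-transferred, then read after 2 h incubation at ambient room temperature.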
* hit, by the source's call; u = inconclusive; x = no result shown; ! = not confirmed by another sample; [ ] = remark or other dose. Calls follow the shape of the dose curve; as a rule, active = well fitted curve in the direction sought with a large enough effect; inconclusive = small, poorly fitted or top-dose-only effect, or another doubt; inactive = no such curve, though single readings can be large; an effect the other way counts as inactive or inconclusive. Potency is read from the fitted curve at half-maximal effect.

SMILES	USP1 inh	EPAC2 antagonist	EPAC2 agonist	EPAC1 agonist	EPAC1 antagonist	VDR inhibitor
O=C1C(NS(=O)(=O)c2cccs2)=C(N2CCOCC2)C(=O)c2ccccc21	-21%	-14%	-1%	6%	-24%	-4%
Cc1ccc(C(=O)c2cc([N+](=O)[O-])ccc2N2CCCCC2)cc1	-1%	-22%	2%	0%	-9%	-16%
O=C1/C(=C\c2cc(Cl)c(O)c(Cl)c2)SC(=S)N1Cc1ccccc1	4µM*	92%	u	-8%	270%	3%
O=C(CSc1nc2cc(Cl)ccc2s1)c1cc2ccccc2o1	28µM*	5%	11%	19%	-7%	28%
COc1ccc(-c2nn3c(-c4cc(C)[nH]n4)nnc3s2)cc1	x	x	x	x	x	-19%
COc1ccc(/C=C/C(=O)c2ccc([N+](=O)[O-])o2)cc1	-12%	31%	6%	-1%	-3%	-16%
O=c1ccc2[n+]([O-])c3ccc(O)cc3oc-2c1	-21%	1%	2%	9%	-7%	11µM*
CCOC(=O)c1ccc(N2C(=O)C=CC2=O)cc1	-25%	-1%[57.1 µM]	2%	-7%	10%	50µM*
Cc1ccc(/C=C2/SC(=S)N(C3CCCCC3)C2=O)o1	-10%	-16%	-21%	-7%	-6%	-7%
CCOc1ccc(/C=C/C(=O)Nc2sc3c(c2C(=O)OC)CCCC3)cc1	-18%	x	x	x	x	13%
Cc1ccc(C)c(S(=O)(=O)Nc2cc(SCC(=O)O)c(O)c3ccccc23)c1	u	-6%	4%	21%	u	22µM*
Cc1ccc(C(=O)N/C(=C\c2ccc(-c3ccccc3[N+](=O)[O-])o2)C(=O)NCCCN(C)C)cc1	28µM*	1%	15%	1%	10%	10%
O=C(Nc1ccccc1N1CCCCC1)c1cnccn1	-11%	18µM*	11%	6%	-5%	4%
Clc1ccc(N=c2ssnc2Cl)nc1	-7%	13%	-3%	3%	-17%	5.6µM*
Nc1nc(SCC(=O)c2ccc(F)cc2)n[nH]1	-20%	1%	9%	4%	-19%	-2%
CC[C@H](C)[C@H](NC(=O)[C@H](CC(=O)O)NC(=O)[C@H](CC(C)C)NC(=O)[C@H](Cc1cnc[nH]1)NC(=O)[C@H](C)NC(=O)[C@H](Cc1ccccc1)NC(=O)[C@H](Cc1ccc(O)cc1)NC(=O)[C@@H](NC(=O)[C@H](C)NC(=O)[C@H](CCC(=O)O)NC(=O)[C@H](CCC(=O)O)NC(=O)[C@H](CC(=O)O)NC(=O)CCC(=O)O)C(C)C)C(=O)N[C@H](C(=O)N[C@@H](Cc1c[nH]c2ccccc12)C(=O)O)[C@@H](C)CC	x	x	x	x	x	-7%
OCC1O[C@H]([S-])[C@H](O)[C@@H](O)[C@@H]1O.[Au+] (stereo partly specified)	x	x	x	x	x	2.8µM*
C=CCc1cc(/C=C/c2nc(O)c([N+](=O)[O-])c(=O)[nH]2)cc(OC)c1O	-15%	-2%	10%	12%	u	79µM*
Nc1[nH]c(=O)[nH]c(=O)c1N=Cc1ccccc1	-20%	7%	u	9%	-18%	71µM*
O=C(c1cccc(F)c1)N1CCC[C@@]2(CCN(c3cccc(-c4ccccc4)c3)C2)C1	x	x	x	x	x	45µM*
Cc1ccc2nc(/C(C#N)=C\c3ccc(N4CCOCC4)o3)[nH]c2c1	25µM*	17%	40µM*	u	41%	-12%
CC[C@H](C)[C@H](NC(=O)[C@H](CCC(=O)O)NC(=O)CNC(=O)[C@@H](NC(=O)[C@@H]1CCCN1C(=O)[C@@H](NC(=O)[C@@H]1CCCN1C(=O)[C@@H]1CCCN1C(=O)[C@H](CC(N)=O)NC(=O)[C@H](CC(N)=O)NC(=O)[C@@H](NC(=O)[C@H](CCSC)NC(=O)[C@H](Cc1c[nH]c2ccccc12)NC(=O)CNC(=O)[C@@H](NC(=O)[C@H](CCC(N)=O)NC(=O)[C@@H](N)CCC(=O)O)[C@@H](C)CC)[C@@H](C)O)[C@@H](C)CC)C(C)C)C(=O)O	x	x	x	x	x	1%
O=C1N/C(=C\c2ccc(O)cc2)C(=O)c2ccccc21	28µM*	-8%	5%	12%	-6%	u
Fc1ccccc1Nc1nc(Cl)nc(Cl)n1	-7%	9%	5%	4%	10%	71µM*
COc1ccccc1/C=C(/C(=O)OCC(=O)Nc1ccc(N(C)C)cc1)c1ccccc1	-1%	50µM*	16%	3%	-25%	-7%
CSCC[C@H](NC(=O)[C@H](CO)NC(=O)[C@H](Cc1ccc(O)cc1)NC(=O)[C@@H](N)CO)C(=O)N[C@@H](CCC(=O)O)C(=O)N[C@@H](Cc1cnc[nH]1)C(=O)N[C@@H](Cc1ccccc1)C(=O)N[C@@H](CCCNC(=N)N)C(=O)N[C@@H](Cc1c[nH]c2ccccc12)C(=O)NCC(=O)N[C@@H](CCCCN)C(=O)N1CCC[C@H]1C(=O)N[C@H](C(=O)NCC(=O)N[C@@H](CCCCN)C(=O)N[C@@H](CCCCN)C(=O)N[C@@H](CCCNC(=N)N)C(=O)N[C@@H](CCCNC(=N)N)C(=O)N1CCC[C@H]1C(=O)N[C@H](C(=O)N[C@@H](CCCCN)C(=O)N[C@H](C(=O)N[C@@H](Cc1ccc(O)cc1)C(=O)N1CCC[C@H]1C(=O)O)C(C)C)C(C)C)C(C)C	x	x	x	x	x	-4%
CC(C)(C)C1CCc2c(sc(NC(=O)C3CCCO3)c2C(N)=O)C1 (stereo unspecified)	-1%	-21%	9%	15%	-19%	10%

High-throughput results from PubChem BioAssay.
